Test results from PubChem BioAssay (Tox21).
“And” between values parts separate entries of the source, which are not always exact repeats. Equal values may be shown once. Where a structure was tested more than once in an assay, its records may differ in their call. The source made the active and inactive calls. A call without a number means that no potency is given here. Unless noted, the call rests on the fitted dose curve; in most records, active means well fitted curve in the direction sought with a large enough effect in the repeat runs; inconclusive means weak or mixed curves; inactive means no such curve, though single readings can be large; an effect the other way counts as inactive or inconclusive.

Experiments:
[1] = qHTS assay to identify small molecule antagonists of the thyroid receptor (TR) signaling pathway - cell viability counter screen (AID 743064); further: nearly all actives have a fitted effect of over 50% in size; further: potency means the concentration at half of the fitted maximal effect
Procedure, shortened: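 Rat GH3 pituitary tumor cells stably expressing two TR response elements driving luciferase were plated, rested 4 h, then dosed with library compounds and T3 (1 nM final). After 23.5 h at 37 °C, CellTiter-Fluor was added for 30 min and fluorescence recorded.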

[2] = test system: thyroid hormone receptor (rat, GH3 cells); experiment: qHTS assay to identify small molecule agonists of the thyroid receptor (TR) signaling pathway (AID 743066; calls by dose curve; further: potency means the concentration at half of the fitted maximal effect)
[3] = target: Estrogen receptor (Homo sapiens) (UniProt P03372); experiment: qHTS assay to identify small molecule antagonists of the estrogen receptor alpha (ER-alpha) signaling pathway (AID 743069; active means well fitted curve in the direction sought with a large enough effect in the signal ratio in the repeat runs, not every such curve was filed as active; inconclusive means weak or mixed curves, or effect the other way; inactive means no such curve, though single readings can be large or run the other way; the % refers to the signal ratio)
Chain of Estrogen receptor (Homo sapiens) (P03372 whole entry, looked up): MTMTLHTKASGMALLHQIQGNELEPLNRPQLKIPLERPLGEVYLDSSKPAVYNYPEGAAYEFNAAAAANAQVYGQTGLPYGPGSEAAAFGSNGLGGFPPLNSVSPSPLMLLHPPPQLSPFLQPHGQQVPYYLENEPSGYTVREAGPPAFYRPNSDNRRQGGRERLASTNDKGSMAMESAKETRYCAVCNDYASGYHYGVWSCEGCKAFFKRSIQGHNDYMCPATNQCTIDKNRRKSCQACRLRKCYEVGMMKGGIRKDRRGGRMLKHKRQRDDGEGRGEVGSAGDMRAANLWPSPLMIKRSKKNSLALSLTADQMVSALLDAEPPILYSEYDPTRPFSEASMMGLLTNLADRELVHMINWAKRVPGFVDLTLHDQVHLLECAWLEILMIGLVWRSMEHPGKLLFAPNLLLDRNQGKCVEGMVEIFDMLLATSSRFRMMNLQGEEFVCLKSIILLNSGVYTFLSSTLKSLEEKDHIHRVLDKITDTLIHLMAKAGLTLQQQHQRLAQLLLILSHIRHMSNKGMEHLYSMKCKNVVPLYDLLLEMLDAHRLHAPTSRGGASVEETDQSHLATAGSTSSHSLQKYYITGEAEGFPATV
Procedure, shortened: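 Beta-lactamase FRET fluorescence is read after 2 hr at room temperature with LiveBLAzer B/G substrate. Before that, ER-alpha-bla HEK293 cells sit 4 hr after plating, then receive compound plus 17beta-estradiol and incubate 18 hr at 37C.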

[4] = qHTS assay to identify small molecule antagonists of the estrogen receptor alpha (ER-alpha) signaling pathway - cell viability counter screen (AID 743074; calls by dose curve;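 further: HEK293 cells carrying ER-alpha-UAS-bla reporter stimulated with 17beta-estradiol; nearly all actives have a fitted effect of over 45% in size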; further: potency means the concentration at half of the fitted maximal effect)
[5] = target: Estrogen receptor (Homo sapiens) (UniProt P03372); experiment: qHTS assay to identify small molecule agonists of the estrogen receptor alpha (ER-alpha) signaling pathway (AID 743075; calls by dose curve;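 further: HEK293 GripTite cells with ER-alpha and UAS-driven beta-lactamase reporter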; further: potency means the concentration at half of the fitted maximal effect)
[6] = target: Estrogen receptor (Homo sapiens) (UniProt P03372); experiment: qHTS assay to identify small molecule agonists of the estrogen receptor alpha (ER-alpha) signaling pathway using the BG1 cell line (AID 743079); further: nearly all actives have a fitted effect of over 20% in size; further: potency means the concentration at half of the fitted maximal effect
[7] = qHTS assay to identify small molecule antagonists of the estrogen receptor alpha (ER-alpha) signaling pathway using the BG1 cell line (AID 743080; calls by dose curve;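 further: BG1 cells stimulated with 17beta-estradiol alongside compound; nearly all actives have a fitted effect of over 25% in size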; further: potency means the concentration at half of the fitted maximal effect)
Procedure, shortened: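 Luciferase inhibition measured with ONE-Glo after 30 min at RT in BG1Luc4E2 cells given test compounds and 17beta-estradiol for 21.5 h at 37 C; CellTiter-Fluor viability read in the same wells beforehand.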

[8] = qHTS assay to identify small molecule antagonists of the estrogen receptor alpha (ER-alpha) signaling pathway using the BG1 cell line - cell viability counter screen (AID 743081);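 further: compound given together with 17beta-estradiol as the ER stimulus; nearly all actives have a fitted effect of over 45% in size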; further: potency means the concentration at half of the fitted maximal effect
Aromatase (Homo sapiens) = Aromatase (Homo sapiens) (UniProt P11511); experiment: qHTS assay to identify aromatase inhibitors (AID 743083); further: nearly all actives have a fitted effect of over 55% in size; further: potency means the concentration at half of the fitted maximal effect
Chain of Aromatase (Homo sapiens) (P11511 whole entry, looked up): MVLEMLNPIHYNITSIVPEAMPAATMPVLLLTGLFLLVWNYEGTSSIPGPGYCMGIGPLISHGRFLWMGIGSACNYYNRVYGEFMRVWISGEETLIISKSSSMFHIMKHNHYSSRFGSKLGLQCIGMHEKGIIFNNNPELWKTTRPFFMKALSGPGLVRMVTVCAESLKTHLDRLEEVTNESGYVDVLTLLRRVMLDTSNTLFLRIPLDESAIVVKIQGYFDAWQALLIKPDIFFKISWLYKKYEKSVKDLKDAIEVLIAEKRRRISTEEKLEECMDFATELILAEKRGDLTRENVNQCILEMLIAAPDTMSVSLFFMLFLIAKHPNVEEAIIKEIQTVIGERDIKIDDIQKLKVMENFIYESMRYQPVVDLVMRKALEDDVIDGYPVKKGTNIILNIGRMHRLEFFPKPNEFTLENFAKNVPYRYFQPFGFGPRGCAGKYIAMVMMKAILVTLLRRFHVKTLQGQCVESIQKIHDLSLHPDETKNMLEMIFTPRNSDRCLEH

[9] = qHTS assay to identify small molecule antagonists of the thyroid receptor (TR) signaling pathway (AID 743065); further: nearly all actives have a fitted effect of over 55% in size; further: potency means the concentration at half of the fitted maximal effect
Procedure, shortened: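 GH3.TRE-Luc rat pituitary cells (two TREs driving luciferase) were dosed with compound, then stimulated with 1 nM T3 (final) for 23.5 h at 37 C. ONE-Glo luminescence was the read-out, with CellTiter-Fluor fluorescence as the cytotoxicity counter-screen.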

Compound | Potency [1] | Potency [2] | Potency [3] | Potency [4] | Potency [5] | Potency [6] | Potency [7] | Potency [8] | Potency (Aromatase (Homo sapiens)) | Potency [9]
CCOP(=O)(O)C(N)=O | inactive | inactive | inactive | inactive | inactive | inactive | inactive | inactive | inactive | 
OCCCl | inactive | inactive |  | inactive |  |  |  | inactive | inactive | inactive
CCC1(CCC(C)C)C(=O)NC(=O)NC1=O | inactive | inactive |  |  |  |  |  |  | inactive | inactive
CC[N+]1(C)CCCC(OC(=O)C(O)(c2ccccc2)c2ccccc2)C1 (stereo not drawn) | inactive | inactive |  | inactive |  |  |  | inactive | inactive | inactive
CCOC(=O)C1OC1(C)c1ccccc1 (stereo not drawn) | inactive | inactive |  | inactive |  |  |  | inactive | inactive | inactive
O=C(O)CCCOc1ccc(Cl)cc1Cl | inactive | inactive |  | inactive |  |  |  | inactive | inactive | inactive
O=C(NCNC(=O)NC1C(=O)NC(=O)N1CO)NC1C(=O)NC(=O)N1CO (stereo not drawn) | inactive | inactive |  | inactive |  |  |  | inactive | inactive | inactive
O=C1NC(=O)C(=O)C(=O)N1 | inactive | inactive | inactive | inactive | inactive | inactive | inactive | inactive | inactive | 
CCCN(CCOc1c(Cl)cc(Cl)cc1Cl)C(=O)n1ccnc1 | 62.4 µM (active) | inactive |  | inactive |  |  |  | inactive | 1.57 µM (active) and 969 nM (active) | 27.9 µM (active) and 61.1 µM (active)
COc1ccc2c(c1OC)C(=O)O[C@H]2[C@@H]1c2cc3c(cc2CCN1C)OCO3 | inactive | inactive |  | inactive |  |  |  | inactive | inactive | inactive
CC(C)CCON=O | inactive | inactive |  | inactive |  |  |  | inactive | inactive | inactive
O=C(N[C@H]1CN2CCC1CC2)c1ccc2c(c1)OCCO2 | inactive | inactive |  | inactive |  |  |  | inactive | inactive | inactive
CC(C)CCCCCCCOC(=O)c1ccccc1C(=O)OCCCCCCCC(C)C | inactive |  |  | inactive |  |  |  | inactive | inactive | inactive
O=C(O)COc1cc(Cl)c(Cl)cc1Cl | inactive | inactive |  |  |  |  |  | inactive | inactive | 54.5 µM (active)
C[C@H]1[C@@H]2Cc3ccc(O)cc3[C@@]1(C)CCN2C | inactive | inactive |  |  |  |  |  |  |  | 
CCCCCCCCn1sccc1=O | 6.13 µM (active) and 5.09 µM (active) |  |  | 55.1 µM (active) and 51.3 µM (active) |  |  | inactive | inactive | 10.9 µM (active) and 32.1 µM (active) | 4.87 µM (active) and 3.6 µM (active)
C[Si](Cn1cncn1)(c1ccc(F)cc1)c1ccc(F)cc1 | 63.1 µM (active) | inactive |  | inactive |  |  |  | inactive | 316 nM (active) and 545 nM (active) | 28.2 µM (active) and 54.5 µM (active)
[Cl-].[Cl-].[Hg+2] | 1.33 µM (active) and 1.36 µM (active) and 243 nM (active) |  |  | 24.4 µM (active) |  |  |  | 54.2 µM (active) and inactive | 13.3 µM (active) and 1.36 µM (active) and 15.4 µM (active) | 841 nM (active) and 1.21 µM (active) and 193 nM (active)
Oc1cccc(Cl)c1 | inactive | inactive | inactive | inactive | inactive | inactive | inactive | inactive | inactive | 

Compound | Potency [1] | Potency [2] | Potency [3] | Potency [4] | Potency [5] | Potency [6] | Potency [7] | Potency [8] | Potency (Aromatase (Homo sapiens)) | Potency [9]
C[CH2][Hg][S]c1ccccc1C(=O)O | 298 nM (active) and 273 nM (active) |  |  | 13.4 µM (active) and 12.3 µM (active) |  |  |  | 21.1 µM (active) and 17.2 µM (active) | 5.96 µM (active) and 1.09 µM (active) | 335 nM (active) and 243 nM (active)
CN(C)N | inactive | inactive |  | inactive |  |  |  | inactive | inactive | inactive
O=C(O)C(O)C(O)C(=O)O (stereo not drawn) | inactive | inactive | inactive | inactive | inactive | inactive | inactive | inactive | inactive | 
O=C1CC[C@@]2(O)[C@H]3Cc4ccc(O)c5c4[C@@]2(CCN3CC2CC2)[C@H]1O5 | inactive | inactive |  | inactive |  |  |  | inactive | inactive | inactive
CCCCCCCCCCCCN(C)C | inactive | inactive | inactive | inactive | inactive | inactive | inactive | inactive | inactive | 
CNC(=O)Oc1cccc(N=CN(C)C)c1 | inactive | inactive |  | inactive | inactive | inactive |  | inactive | inactive | 
CC(=O)OC(c1ccccc1)C(Cl)(Cl)Cl (stereo not drawn) | inactive | inactive | inactive | inactive | inactive |  | 68.6 µM (active) | inactive |  | 
CN(C)C(=O)Nc1cccc(OC(=O)NC(C)(C)C)c1 | inactive | inactive | inactive | inactive | inactive | inactive | inactive | inactive | inactive | 
O=C=NC1CCCCC1 | inactive | inactive | inactive | inactive | inactive | 12.2 µM (active) |  | inactive | inactive | 
Cc1ccc(N)c(C)c1 | inactive | inactive |  | inactive |  |  |  | inactive | inactive | 
CN1CC[C@]23c4c5ccc(O)c4O[C@H]2[C@@H](O)C=C[C@H]3[C@H]1C5 | inactive | inactive |  | inactive |  |  | inactive | inactive | inactive | 
C1CS1 | inactive | inactive | inactive | inactive | inactive | inactive | inactive | inactive | inactive | 
FC(F)OC(F)(F)C(F)Cl (stereo not drawn) | inactive | inactive |  | inactive |  |  |  | inactive | inactive | 
CN(C)c1ccc(N=O)cc1 | 3.87 µM (active) and 9.69 µM (active) | 13.7 µM (active) |  | inactive | inactive | 12.2 µM (active) |  |  | 9.72 µM (active) and 21.7 µM (active) | 
C[C@]12CC[C@H]3[C@@H](CCC4=CC(=O)CC[C@@H]43)[C@@H]1CC[C@@H]2OC(=O)CCc1ccccc1 | inactive | inactive |  | inactive |  |  |  |  |  | 
CCCCC(CC)COC(=O)c1c(Br)c(Br)c(Br)c(Br)c1C(=O)OCC(CC)CCCC (stereo not drawn) | inactive | inactive | inactive |  | inactive | inactive | inactive | inactive | inactive | 
COc1cc(C[C@@H](C)N)c(OC)cc1Br | 62.8 µM (active) | inactive | inactive |  | inactive | inactive | inactive | inactive |  | 
NC(=O)CF | inactive | inactive | inactive | inactive | inactive | inactive | inactive | inactive | inactive | 
C=CCc1ccccc1O | inactive | inactive | inactive | inactive | inactive | inactive | inactive | inactive | inactive | 

Compound | Potency [1] | Potency [2] | Potency [3] | Potency [4] | Potency [5] | Potency [6] | Potency [7] | Potency [8] | Potency (Aromatase (Homo sapiens)) | Potency [9]
CCOC(=O)c1cn2nc(OP(=S)(OCC)OCC)cc2nc1C | inactive | inactive |  | inactive | inactive | inactive | inactive | inactive | inactive | 
O=C(Cc1ccccc1)OCCc1ccccc1 | inactive | inactive | inactive | inactive | inactive | inactive | inactive | inactive | inactive | 
C#C[C@]1(O)CC[C@H]2[C@@H]3CCC4=CC(=O)CCC4=C3C=C[C@@]21CC | inactive | inactive |  | inactive | 0.213 µM [inconclusive] (active) | 0.0422 µM (active) | 23.7 µM (active) | inactive | inactive | 
O=C(Cl)OCCOCCOC(=O)Cl | inactive | 27.3 µM (active) | inactive |  | inactive | inactive | inactive | inactive | inactive | 
CCC1(C2=NCCN2)Cc2ccccc2O1 (stereo not drawn) | inactive | inactive |  | inactive | inactive | inactive | inactive | inactive | inactive | 
CCC(C)Cl (stereo not drawn) | inactive | inactive | inactive | inactive | inactive | inactive | inactive | inactive | inactive | 
CCOP(=S)(OCC)Oc1ccc(S(C)=O)cc1 (stereo not drawn) | inactive | inactive |  | inactive | inactive | inactive | inactive | inactive | inactive | 
Cc1cccc(C)c1NC1=NCCCS1 | inactive | inactive | inactive | inactive | inactive | inactive | inactive |  | inactive | 
CCC1CCC(=O)O1 (stereo not drawn) | inactive | inactive |  | inactive |  |  |  | inactive |  | 
O=C(Cc1ccccc1)c1ccccc1 | inactive | inactive |  | inactive | inactive |  |  | inactive | inactive | 
Nc1ccccc1C(=O)OCCc1ccccc1 | inactive | inactive |  | inactive |  |  |  | inactive |  | 
O=C(O)C(F)(F)C(F)(F)C(F)(F)C(F)(F)C(F)(F)F | inactive | inactive | inactive | inactive | inactive | inactive | inactive | inactive | inactive | 
O=C(O)c1cc(I)cc(I)c1I | inactive | inactive | inactive | inactive | inactive | inactive | inactive | inactive | inactive | 
FC(Cl)(Cl)C(F)(Cl)Cl | inactive | inactive | inactive | inactive | inactive | inactive | inactive | inactive | inactive | 
C[C@H]1O[C@H](OC2[C@@H](O)[C@@H](O)C(O)[C@H](O)[C@H]2O)[C@@H](N)C[C@@H]1N=C(N)C(=O)O (stereo partly drawn) | inactive | inactive | inactive | inactive | inactive | inactive | inactive | inactive | inactive | 
O=CC=O | inactive | inactive | inactive | inactive | inactive | inactive and 28.1 µM (active) | inactive | inactive | inactive | 
NP(N)(=O)NC(=O)c1ccc(F)cc1 | inactive | inactive | inactive | inactive | inactive |  | inactive | inactive | inactive | 
COc1ccccc1N1CCNCC1 | inactive | inactive |  | inactive |  |  |  | inactive | inactive | 
OCC1CO1 (stereo not drawn) | inactive | inactive |  | inactive | inactive | inactive | inactive | inactive | inactive | 
